# Source: PubChem (National Center for Advancing Translational Sciences (NCATS))
# Pf growth 48h – P. falciparum growth inhibition at 48 hours (one generation); P. falciparum luciferase growth in erythrocytes, 48 h; Potency, µM (titrated, usually from 28.7 µM), for the others: at the highest dose activity change, negative = inhibition, most hits filed as inhibitors; 310,000 compounds, 5.9% hits
#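 Cell-based growth assay: transgenic P. falciparum expressing firefly luciferase, cultured in red cells within RPMI 1640 containing 0.5% w/v Albumax, 24 mM bicarbonate and gentamycin. A drop in luciferase activity indicates inhibition.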
# Pf growth 96h – P. falciparum growth inhibition at 96 hour, primary screen for plastid delayed-death inhibitors | P. falciparum luciferase reporter growth, 96 h | Potency, µM (highest dose often 28.7 µM), inactives show at the highest dose activity change, negative = inhibition, usual class: inhibitors | 320,000 compounds, 6.9% hits
#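 Two parasite generations (96 h, 37 C, 5% CO2) of compound exposure in infected erythrocytes (0.05% parasitemia, 2% hematocrit). Luciferase-reporter P. falciparum; decreased luminescence indicates inhibited growth, aimed at apicoplast-acting delayed death.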
# AMA1-RON2 inh – disrupts binding of P. falciparum AMA1 to RON2 | AlphaScreen AMA1-biotinylated RON2 peptide binding | Potency, µM (titrated, usually from 58.2 µM), inactives show at the highest dose activity change, negative = inhibition, most hits filed as inhibitors | 360,000 compounds, 0.2% hits;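 note: 0% = vehicle wells and -100% = peptide control; nearly all actives have a fitted effect of over 45% in size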
#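 AMA1 (3D7) with his tag at 25 nM final met compounds first, then biotinylated RON2 peptide at 25 nM; detection used donor plus acceptor beads, 10 µg/mL apiece, read by AlphaScreen after 30 min at room temperature.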
# HCV inh – blocks hepatitis C virus | Huh7.5.1 HCVcc-Cre infection, luciferase reporter, 44 h | Potency, µM (titrated, usually from 41.8 µM), for the others: at the highest dose activity change, negative = inhibition, usual class: inhibitors | 340,000 compounds, 3.4% hits | AID 651820
#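 Reporter virus HCVcc-Cre (~0.5 moi) infects cells exposed to compound; seeding density 1,000 cells/well with 4 h settling beforehand. Luminescence, 15 sec read, taken 44 h post-infection following a 15 min RT substrate incubation.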
# Active calls of the source: *; ? = inconclusive; / = not tested or not shown; [ ] = dose if it differs, or a comment. This is a sample that favours compounds with a hit; in the whole collection about 11% have one here. Calls come from the whole dose curve; as a rule, active = well fitted curve in the direction sought with a large enough effect; inconclusive = small, poorly fitted or top-dose-only effect, or another doubt; inactive = no such curve, though single readings can be large; an effect the other way counts as inactive or inconclusive. Unless noted, % is set by controls: 0 for no effect and ±100 for the full control effect; potency is the fitted concentration of half-maximal effect.
SMILES,Pf growth 48h,Pf growth 96h,AMA1-RON2 inh,HCV inh
CCCCC1(Br)C(=O)N(c2ccccc2)N(c2ccccc2)C1=O,?,-22%,-3%[11.6 µM],0%
COc1ccc(C2Nc3ccccc3C(=O)N2Cc2ccco2)cc1CN1C(=O)c2ccccc2C1=O (stereo not drawn),13µM*,?,-18%,?
CCOc1ccccc1-c1nc(-c2ccc(NC(=O)c3ccc(Br)o3)cc2)no1,2.9µM*,29%,4%,?
Cc1cccc(C)c1-n1nnnc1C1c2ccccc2C(=O)N1CCCN1CCOCC1 (stereo not drawn),/,/,1%,/
CCC(c1nnnn1Cc1ccco1)N(CCc1ccccc1)Cc1cc2cc(C)ccc2[nH]c1=O (stereo not drawn),13µM*,314%,-2%,?
CN(Cc1ccccc1)c1nc2c(c(=O)[nH]c(=O)n2C)n1CCOc1ccccc1,9.3µM*,?,-6%,?
CCN1C(=O)[C@H]2[C@@H](c3ccc(-c4ccccc4)cc3)N3CCC[C@@]3(C(=O)OC)[C@H]2C1=O,4.7µM*,13µM*,6%,-2%
CCOC(=O)C1CCCN(C2=C(NS(=O)(=O)c3ccc(Br)cc3)C(=O)c3ccccc3C2=O)C1 (stereo not drawn),5.2µM*,2.9µM*,13µM*,?
C=CCNS(=O)(=O)c1ccc(OC)c(C)c1,0%,/,7%,6%
CCCNC(=O)NC(=O)COC(=O)CNS(=O)(=O)/C=C/c1ccccc1,21%,23%,0%,1%
Cc1ccc(C(C)C)c(OCC(=O)NS(=O)(=O)c2ccc(Cl)cc2)c1,2%,0%,8%,12%
Cc1cc(-c2ccccc2)nc(N/N=C/c2ccc([N+](=O)[O-])cc2)n1,0%,?,-2%,10µM*
CCOc1cc(NC(=S)NC)c(OCC)cc1NC(=O)c1ccc(OC)cc1,-15%,28%,-14%,?
O=C(CCCn1c(=O)[nH]c2ccsc2c1=O)Nc1ccc(F)cc1,16%,5%,7%,6%
CC(C)CCN1CCN(CC(c2ccccc2)c2ccccc2)CC1CCO (stereo not drawn),3.7µM*,?,-9%,?
O=C1c2cccc(O)c2C(=O)c2c(O)cc(CO)cc21,/,/,-25%,3%
CC(Cl)C(=O)NC(=O)NC12CC3CC(CC(C3)C1)C2 (stereo not drawn),?,13µM*,-10%,11%
Cc1ccc(-c2nc(Nc3ccc(N4CCOCC4)cc3)c3ccccc3n2)cc1,13µM*,?,?,?
CC1=C(C(N)=O)C(c2cccs2)NC(=O)N1 (stereo not drawn),?,58%,-3%,0%
Cc1ccc(-c2csc(=Nc3cccnc3)n2CCCn2ccnc2)cc1C,10µM*,3.7µM*,1%[2.32 µM],?
COc1cccc(-c2cc(=O)[nH][nH]2)c1,27%,29%,-12%,21%
Cc1ccc(S(=O)(=O)N2CCC(=O)N([C@H](COCc3ccc(Cl)cc3)Cc3ccccc3)CC2)cc1,/,/,0%,/
C=CCN(CC=C)Cc1nc(N)nc(Nc2ccccc2C)n1,?,9.3µM*,68%,-5%
COc1cc(CNc2ccc(N3CCCCC3)cc2)ccc1OCC(=O)NC(C)(C)C,8%,5.2µM*,?,10µM*
COC(=O)CCC(=O)NNC(=O)C1CC1(c1ccccc1)c1ccccc1 (stereo not drawn),18%,10µM*,36%,1%
SMILES,Pf growth 48h,Pf growth 96h,AMA1-RON2 inh,HCV inh
CCCNC(=O)c1ccccc1NC(=O)CN(c1ccccc1)S(=O)(=O)N(C)C,?,-11%,4%,-24%
Cc1nnn(C23CC4CC(CC(CC(=O)Nc5ccc(C)c(C)c5)(C4)C2)C3)n1,?,12%,-12%,-1%
O=C(Nc1ccccc1)c1cc([N+](=O)[O-])ccc1NC1CCCCC1,8.3µM*,?,-9%,?
Cc1cccc(NC(=O)C(Cc2ccccc2)c2nn[nH]n2)c1C (stereo not drawn),?,8.3µM*,-6%,18%
CC(=O)NC(CSC(CC(=O)c1ccco1)c1ccc(C)cc1)C(=O)O (stereo not drawn),19%,-4%,-1%,1%
Cc1ccc(NC(=O)c2ccc(NCCCN3CCC(C)CC3)c([N+](=O)[O-])c2)cc1F,1.2µM*,-23%,-12%,?
COc1ccc(F)c(CN2CCCC(CO)(Cc3cccc(Cl)c3)C2)c1 (stereo not drawn),-1%,-29%,-3%,-1%
Cc1c(NC(=O)c2cccc(NC(=O)Cc3ccc(F)cc3)c2)c(=O)n(-c2ccccc2)n1C,-19%,?,-1%[11.6 µM],7%
CCC1Sc2ccc(S(=O)(=O)CCC(=O)Nc3ccc(NC(C)=O)cc3)cc2NC1=O (stereo not drawn),29%,6.6µM*,2%,12%
CCc1nc2ccc(C(=O)N(C)Cc3ccccc3)cn2c1N(CC)CCN(C)C,/,/,4%,/
O=C1Nc2cc(Cl)cnc2N2CCCC12 (stereo not drawn),-25%,4.1µM*,0%,?
COc1ccc2o/c(=N\O)c(C(=O)Nc3ccc(C)cc3)cc2c1,-2%,20%,-1%,10µM*
Cn1cccc1-c1nc2ccc(NC(=O)c3ccccc3)cc2[nH]1,17%,81%,-7%,?
Cc1c(NC=C(C#N)C#N)c(=O)n(-c2ccccc2)n1C,0%,-1%,2%,17%
COc1ccc(C2(c3ccc(OC)cc3)NC(=O)N(CC(=O)Nc3ccc(OC)c(OC)c3)C2=O)cc1,6.6µM*,?,-24%,?
COCC1CCCCN1C(=O)c1ccc(OC)c(OC2CCN(C(C)C)CC2)c1 (stereo not drawn),10%,61%,8%,?
CCOC(=O)c1c(-c2ccc(C)o2)csc1NC(=S)NC(=O)c1cccs1,?,?,0%,?
O=C(NCC1(c2ccccc2)CCCC1)C1(c2ccccc2)CCCC1,?,2.6µM*,28%,?
COc1ccccc1/C=N/Nc1cc(C)nc(N2CCOCC2)n1,?,?,-12%,-28%
CN(C)C(=O)c1ccc(NC(=O)c2cccc(S(=O)(=O)N3CCCCCC3)c2)cc1,?,5.2µM*,-3%,?
COc1ccc(-c2nc3c(c(=O)n(C)c(=O)n3C)n2CC2CC(c3ccccc3)=NO2)cc1OC (stereo not drawn),/,/,43%,5.6µM*
